Data as given in PubChem BioAssay AID720597 (Broad Institute, 2013).
Measured potencies and affinities stand elsewhere. The source made the active and inactive calls.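 Rule for the calls: active = fitted half-maximal dose no more than twice the top valid tested dose, for compounds that lower signal; inconclusive = fit invalid, or curve flat with activity between -70 and -30; inactive = potency past limit, curve flat within ±30, or signal increasing.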

molecular target: NAD-dependent protein deacylase sirtuin-5, mitochondrial (Homo sapiens) (UniProt Q9NXA8); assay: blockers of sirtuin-5 peptide desuccinylation – biochemical, fluorescence imaging, cherry-pick, set 6, dose response (AID 720597); conditions: Purified SirT5, succinyl-peptide-AMC/trypsin fluorescence; series mostly up to 15 µM;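 note: lower AMC signal can also come from blocking the trypsin step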
Sequence (Q9NXA8 whole entry, looked up): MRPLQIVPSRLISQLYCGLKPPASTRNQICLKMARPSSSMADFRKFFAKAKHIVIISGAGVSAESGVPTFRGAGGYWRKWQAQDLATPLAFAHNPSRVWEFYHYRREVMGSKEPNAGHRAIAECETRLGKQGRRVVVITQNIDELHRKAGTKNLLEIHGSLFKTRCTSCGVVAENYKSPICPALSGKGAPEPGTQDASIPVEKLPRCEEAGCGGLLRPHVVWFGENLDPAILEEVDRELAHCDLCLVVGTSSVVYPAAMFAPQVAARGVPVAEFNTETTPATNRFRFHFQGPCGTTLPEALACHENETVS

outcome, inactive:
C[C@@H]1CN([C@@H](C)CO)C(=O)c2cccc(N(C)C)c2O[C@@H]1CN(C)Cc1ccccc1, C[C@H](CO)N1C[C@H](C)[C@@H](CN(C)Cc2ccc(C(=O)O)cc2)Oc2ccc(NS(=O)(=O)c3ccc(Cl)cc3)cc2C1=O, COc1ccc(S(=O)(=O)Nc2ccc3c(c2)C(=O)N([C@H](C)CO)C[C@@H](C)[C@@H](CN(C)Cc2ccc(C(F)(F)F)cc2)OCCCC[C@H](C)O3)cc1, C[C@@H]1CN([C@H](C)CO)C(=O)c2cc(NS(=O)(=O)c3ccccc3)ccc2O[C@@H](C)CCCCO[C@H]1CN(C)Cc1ccc(C(F)(F)F)cc1, C[C@@H]1CN([C@H](C)CO)S(=O)(=O)c2ccc(-c3cccc(F)c3)cc2O[C@@H]1CN(C)S(=O)(=O)c1ccc(F)cc1, C[C@@H]1CN([C@@H](C)CO)C(=O)c2cccc(NC(=O)c3nc4ccccc4s3)c2O[C@H]1CN(C)Cc1ccc(C(F)(F)F)cc1, C[C@H]1CN([C@@H](C)CO)C(=O)c2c(c3ccccc3n2C)-c2ccccc2CO[C@H]1CN(C)Cc1ccccc1, C[C@@H]1CN([C@@H](C)CO)C(=O)c2cccc(NS(=O)(=O)c3cn(C)cn3)c2O[C@H]1CN(C)Cc1ccc(C(F)(F)F)cc1, C[C@H](CO)N1C[C@H](C)[C@@H](CN(C)Cc2ccc(Cl)c(Cl)c2)Oc2ccc(NC(=O)CCC(F)(F)F)cc2CC1=O, CC(C)CC#Cc1ccc2c(c1)O[C@H](CN(C)C(=O)c1cccc(F)c1)[C@@H](C)CN([C@H](C)CO)S2(=O)=O, Cc1noc(C)c1NC(=O)Nc1cccc2c1O[C@H](CN(C)Cc1ccc(Oc3ccccc3)cc1)[C@H](C)CN([C@H](C)CO)C2=O
